Results reported in the supplement of paper PMC10849652.
Targets with a hit are over-represented here; the source holds about 8,800 in all. About 0.5% of all pairs of compound and target were hits.

Tests used:
Experiment in all cases: log2 fold change, soluble protein after heating vs DMSO (PISA); higher = thermal stabilisation; K562 lysate, 10 uM; active = over 0.2 and 3.5 SD of the protein, either way, in both replicates (recomputed)
erlotinib = compound: C#Cc1cccc(Nc2ncnc3cc(OCCOC)c(OCCOC)cc23)c1 [erlotinib]
Summary of the method: (§1)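 Quantification was by TMTpro 16plex LC-MS/MS with equalised channel sums, applied to the supernatant after 21,000xg for 90 min. Samples were crude K562 extract at 1 mg/mL protein in PBS pH 7.4 with 1 mM MgCl2, treated with 10 μM compound for 30 min, heated for 3 min across 48°C-58°C, pooled and brought to 0.5% NP-40 at 4°C. Values are log-two fold changes in thermal stability relative to solvent controls, from duplicates.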

[1] = compound: C/C(=N\NC(=O)C1=CC(=CC=C1)S(=O)(=O)N2CCOCC2)/C3=C(C=CC(=C3)Cl)O
Summary of the method: as §1

[2] = compound: C1=CC(=CC=C1C2=NC3=C(N2)C=C(C=C3)C(=O)N)OC4=CC=C(C=C4)Cl
Summary of the method: as §1

[3] = compound: C1=CC2=C(C=CC(=C2)/C=C\3/C(=O)NC(=NCC4=CC=CS4)S3)N=C1
Summary of the method: as §1

[4] = compound: C1=CC2=NC=CN=C2C=C1/C=C/3\C(=O)NC(=O)S3
Summary of the method: as §1

[5] = compound: C1=CC=C(C=C1)C2=NC(=C(N2)C3=CC=NC=C3)C4=CC(=C(C=C4)Cl)O
Summary of the method: as §1

[6] = compound: C1=CC=C2C(=C1)C3=NNC4=CC=CC(=C43)C2=O
Summary of the method: as §1

[7] = compound: C1CCN(C1)C(=O)NC2=CC=CC(=C2)NC3=NC=C(C(=N3)NCCC4=CN=CN4)Br
Summary of the method: as §1

[8] = compound: C1CN(CCC1(CC2=CC=C(C=C2)Cl)N)C3=NC=NC4=C3C=CN4
Summary of the method: as §1

IRAK-1-4 Inhibitor I = compound: C1COCCN1CCN2C3=CC=CC=C3N=C2NC(=O)C4=CC(=CC=C4)[N+](=O)[O-] [IRAK-1-4 Inhibitor I]
Summary of the method: as §1

ibrutinib = compound: C=CC(=O)N1CCC[C@@H](n2nc(-c3ccc(Oc4ccccc4)cc3)c3c(N)ncnc32)C1 [ibrutinib]
Summary of the method: as §1

[9] = compound: CC(=O)c1cnc2ccc(-c3cc(Cl)c(O)c(Cl)c3)nc2c1N[C@H]1CC[C@H](CN(C)C)CC1
Summary of the method: as §1

ralimetinib = compound: CC(C)(C)Cn1c(N)nc2ccc(-c3[nH]c(C(C)(C)C)nc3-c3ccc(F)cc3)nc21 [ralimetinib]
Summary of the method: as §1

[10] = compound: CC(C)(O)CC(=O)NCCn1ccc2ncnc(Nc3ccc(Oc4cccc(C(F)(F)F)c4)c(Cl)c3)c21
Summary of the method: as §1

[11] = compound: CC(C)C1=C2N=C(C=C(N2N=C1)NCC3=CC=CC=C3)NCCCCCCN
Summary of the method: as §1

[12] = compound: CC1=C(C(CC(=O)N1)C2=CC=C(C=C2)C(F)(F)F)C(=O)NC3=C(C=C4C(=C3)C=NN4)F
Summary of the method: as §1

[13] = compound: CC1=C(C2=C(C=C1)C(=O)C3=CC=CC=C3N2CCCN)C
Summary of the method: as §1

[14] = compound: CC1=C(C=C(C=C1)NC(=O)C2=CC(=CC=C2)C(C)(C)C#N)NC3=CC4=C(C=C3)N=CN(C4=O)C
Summary of the method: as §1

[15] = compound: CC1=C(C=C(C=C1)NC(=O)C2=CC(=CC=C2)N(C)C)NC(=O)C3=CC=C(C=C3)O
Summary of the method: as §1

[16] = compound: CC1=CC=C(C=C1)SC2=C3C=C(SC3=CN=C2)C(=O)N
Summary of the method: as §1

Measured: log2 fold change

HMGCL (UniProt P35914)
inactive: erlotinib 0.002 | [1] -0.089 | [2] 0.032 | [3] -0.016 | [4] -0.047 | [5] -0.005 | [6] -0.035 | [7] 0.005 | [8] 0.008 | IRAK-1-4 Inhibitor I 0.024 | ibrutinib 0.037 | [9] 0.008 | ralimetinib 0.026 | [10] -0.016 | [11] -0.018 | [12] 0.001 | [13] -0.019 | [14] -0.009 | [15] 0.022 | [16] -0.014

GPX4 (UniProt P36969)
UniProt P36969, sequence (P36969 whole entry, looked up): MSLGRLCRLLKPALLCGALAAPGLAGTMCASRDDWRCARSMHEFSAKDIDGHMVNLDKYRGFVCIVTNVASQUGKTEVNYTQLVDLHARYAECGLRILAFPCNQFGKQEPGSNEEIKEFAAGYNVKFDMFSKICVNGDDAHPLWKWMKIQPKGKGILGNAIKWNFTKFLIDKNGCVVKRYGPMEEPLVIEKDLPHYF
inactive: erlotinib 0.02 | [1] 0.051 | [2] -0.037 | [3] -0.016 | [4] 0.04 | [5] -0.029 | [6] -0.06 | [7] 0.024 | [8] 0.021 | IRAK-1-4 Inhibitor I 0.012 | ibrutinib -0.013 | [9] 0.01 | ralimetinib 0.011 | [10] 0.018 | [11] -0.004 | [12] 0.006 | [13] -0.002 | [14] 0.014 | [15] 0.003 | [16] 0.039

IRF2BPL (UniProt Q9H1B7)
UniProt Q9H1B7, sequence (Q9H1B7 whole entry, looked up): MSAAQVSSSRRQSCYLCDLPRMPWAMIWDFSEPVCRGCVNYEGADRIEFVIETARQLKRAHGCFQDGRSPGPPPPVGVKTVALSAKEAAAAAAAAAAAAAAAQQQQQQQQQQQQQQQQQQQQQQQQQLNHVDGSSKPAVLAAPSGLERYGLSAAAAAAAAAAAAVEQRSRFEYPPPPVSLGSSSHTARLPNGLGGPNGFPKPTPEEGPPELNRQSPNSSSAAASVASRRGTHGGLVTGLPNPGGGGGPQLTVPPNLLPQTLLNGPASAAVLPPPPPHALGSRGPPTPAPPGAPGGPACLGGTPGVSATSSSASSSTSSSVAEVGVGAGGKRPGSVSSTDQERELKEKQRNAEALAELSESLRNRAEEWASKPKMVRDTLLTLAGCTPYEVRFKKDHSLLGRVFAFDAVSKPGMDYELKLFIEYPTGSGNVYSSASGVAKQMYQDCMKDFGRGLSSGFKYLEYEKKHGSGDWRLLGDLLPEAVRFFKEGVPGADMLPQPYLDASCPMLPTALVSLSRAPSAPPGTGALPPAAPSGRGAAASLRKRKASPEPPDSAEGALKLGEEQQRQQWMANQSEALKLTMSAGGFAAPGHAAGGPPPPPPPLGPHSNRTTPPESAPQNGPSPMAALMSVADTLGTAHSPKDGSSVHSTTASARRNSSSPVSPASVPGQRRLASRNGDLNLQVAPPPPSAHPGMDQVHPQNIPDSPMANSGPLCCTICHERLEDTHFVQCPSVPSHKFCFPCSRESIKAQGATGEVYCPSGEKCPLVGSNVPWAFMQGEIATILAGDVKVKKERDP
inactive: erlotinib 0.024 | [1] 0.102 | [2] 0.037 | [3] 0.022 | [4] -0.034 | [5] 0.002 | [6] -0.008 | [7] -0.002 | [8] 0.027 | IRAK-1-4 Inhibitor I -0.027 | ibrutinib 0.052 | [9] 0.004 | ralimetinib 0.039 | [10] 0.026 | [11] -0.026 | [12] 0.02 | [13] -0.018 | [14] 0.045 | [15] 0.029 | [16] -0.038

HDAC1 (UniProt Q13547)
UniProt Q13547, sequence (Q13547 whole entry, looked up): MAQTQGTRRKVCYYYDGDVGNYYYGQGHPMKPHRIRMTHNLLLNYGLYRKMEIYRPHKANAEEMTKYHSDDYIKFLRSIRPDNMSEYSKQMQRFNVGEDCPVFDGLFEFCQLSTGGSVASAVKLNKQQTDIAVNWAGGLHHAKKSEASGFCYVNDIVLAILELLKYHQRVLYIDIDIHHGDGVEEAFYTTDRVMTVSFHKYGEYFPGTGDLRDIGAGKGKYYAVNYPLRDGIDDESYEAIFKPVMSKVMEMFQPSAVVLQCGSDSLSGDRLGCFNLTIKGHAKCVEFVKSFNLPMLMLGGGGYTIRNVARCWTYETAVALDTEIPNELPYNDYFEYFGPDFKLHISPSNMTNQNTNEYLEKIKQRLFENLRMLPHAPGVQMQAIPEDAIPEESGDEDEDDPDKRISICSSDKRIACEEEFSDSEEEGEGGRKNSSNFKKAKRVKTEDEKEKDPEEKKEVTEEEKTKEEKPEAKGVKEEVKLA
inactive: erlotinib 0 | [1] -0.046 | [2] -0.012 | [3] 0.015 | [4] 0.003 | [5] -0.013 | [6] -0.024 | [7] -0.014 | [8] -0.036 | IRAK-1-4 Inhibitor I -0.043 | ibrutinib -0.026 | [9] -0.001 | ralimetinib 0.031 | [10] 0.01 | [11] -0.001 | [12] 0.001 | [13] -0.008 | [14] -0.022 | [15] 0.008 | [16] 0.011

GSK3A (UniProt P49840)
inactive: erlotinib -0.029 | [1] -0.103 | [2] -0.034 | [3] 0.069 | [4] 0.066 | [5] 0.295 | [6] 0.182 | [7] 0.163 | [8] 0.018 | IRAK-1-4 Inhibitor I -0.014 | ibrutinib -0.01 | [9] 0.146 | ralimetinib 0.022 | [10] -0.001 | [11] -0.045 | [12] -0.017 | [13] 0.01 | [14] -0.109 | [15] -0.007 | [16] 0.207

GTF3C3 (UniProt Q9Y5Q9)
UniProt Q9Y5Q9, sequence (Q9Y5Q9 whole entry, looked up): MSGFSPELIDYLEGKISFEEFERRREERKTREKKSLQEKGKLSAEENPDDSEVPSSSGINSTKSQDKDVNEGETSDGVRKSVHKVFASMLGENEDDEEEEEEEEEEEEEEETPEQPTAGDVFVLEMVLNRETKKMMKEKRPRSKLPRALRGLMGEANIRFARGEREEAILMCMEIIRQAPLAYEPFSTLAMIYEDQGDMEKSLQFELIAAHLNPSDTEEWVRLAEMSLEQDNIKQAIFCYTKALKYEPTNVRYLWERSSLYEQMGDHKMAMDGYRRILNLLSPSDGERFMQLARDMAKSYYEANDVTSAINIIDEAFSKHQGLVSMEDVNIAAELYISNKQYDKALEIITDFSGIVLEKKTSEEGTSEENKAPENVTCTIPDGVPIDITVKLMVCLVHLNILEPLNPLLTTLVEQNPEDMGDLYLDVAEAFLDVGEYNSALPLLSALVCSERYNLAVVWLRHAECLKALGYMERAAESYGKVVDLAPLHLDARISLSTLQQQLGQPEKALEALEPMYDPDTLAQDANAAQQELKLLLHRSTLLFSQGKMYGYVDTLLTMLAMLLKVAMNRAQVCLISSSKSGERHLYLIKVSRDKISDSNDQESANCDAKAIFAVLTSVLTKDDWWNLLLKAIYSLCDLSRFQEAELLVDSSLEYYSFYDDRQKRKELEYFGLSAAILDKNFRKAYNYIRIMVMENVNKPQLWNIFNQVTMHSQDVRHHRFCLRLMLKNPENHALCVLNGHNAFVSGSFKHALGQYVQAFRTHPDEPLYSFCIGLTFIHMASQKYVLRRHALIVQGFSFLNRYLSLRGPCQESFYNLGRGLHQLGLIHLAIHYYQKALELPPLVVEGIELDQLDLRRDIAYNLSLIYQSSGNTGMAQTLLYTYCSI
inactive: erlotinib 0.016 | [1] 0.013 | [2] -0.013 | [3] 0.025 | [4] 0 | [5] -0.005 | [6] -0.065 | [7] 0 | [8] 0.031 | IRAK-1-4 Inhibitor I -0.001 | ibrutinib 0.033 | [9] -0.001 | ralimetinib 0.027 | [10] -0.005 | [11] 0.02 | [12] -0.003 | [13] -0.112 | [14] 0.014 | [15] 0.047 | [16] -0.007

GSTM4 (UniProt Q03013)
UniProt Q03013, sequence (Q03013 whole entry, looked up): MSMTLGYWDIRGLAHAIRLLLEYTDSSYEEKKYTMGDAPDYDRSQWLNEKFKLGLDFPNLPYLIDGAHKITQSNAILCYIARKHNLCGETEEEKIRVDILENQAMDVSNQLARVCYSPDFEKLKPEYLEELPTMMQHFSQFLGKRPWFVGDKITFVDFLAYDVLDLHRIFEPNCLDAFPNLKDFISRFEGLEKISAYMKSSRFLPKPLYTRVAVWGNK
inactive: erlotinib 0.006 | [1] -0.044 | [2] -0.073 | [3] -0.026 | [4] 0.141 | [5] 0.046 | [6] -0.025 | [7] -0.109 | [8] -0.025 | IRAK-1-4 Inhibitor I -0.064 | ibrutinib -0.139 | [9] -0.006 | ralimetinib -0.013 | [10] -0.051 | [11] -0.079 | [12] 0.096 | [13] 0.037 | [14] -0.136 | [15] -0.027 | [16] 0.042

GPA33 (UniProt Q99795)
inactive: erlotinib -0.014 | [1] 0.082 | [2] -0.002 | [3] -0.091 | [4] -0.032 | [5] -0.05 | [6] -0.151 | [7] 0.001 | [8] 0.046 | IRAK-1-4 Inhibitor I 0.024 | ibrutinib 0.037 | [9] -0.029 | ralimetinib 0.188 | [10] -0.123 | [11] -0.067 | [12] -0.091 | [13] 0 | [15] -0.024 | [16] 0.026

GSTM2 (UniProt P28161)
inactive: erlotinib -0.083 | [1] 0.041 | [2] -0.038 | [3] -0.007 | [4] 0.079 | [5] -0.008 | [6] -0.012 | [7] -0.021 | [8] -0.054 | IRAK-1-4 Inhibitor I 0.037 | ibrutinib 0.081 | [9] 0.009 | ralimetinib -0.006 | [10] -0.067 | [11] -0.021 | [12] -0.119 | [13] -0.033 | [15] 0.004 | [16] -0.021

IARS (UniProt P41252)
inactive: erlotinib 0.022 | [1] 0.061 | [2] -0.011 | [3] 0.013 | [4] 0.02 | [5] 0.006 | [6] -0.035 | [7] 0.006 | [8] 0.01 | IRAK-1-4 Inhibitor I -0.006 | ibrutinib -0.015 | [9] -0.001 | ralimetinib 0.037 | [10] 0.035 | [11] 0.029 | [12] -0.016 | [13] 0.012 | [14] -0.04 | [15] 0.05 | [16] 0.029

GLUL (UniProt P15104)
inactive: erlotinib -0.003 | [1] 0.032 | [2] -0.002 | [3] 0.029 | [4] -0.03 | [5] 0.005 | [6] 0.007 | [7] 0.013 | [8] 0.017 | IRAK-1-4 Inhibitor I -0.017 | ibrutinib 0.031 | [9] 0.004 | ralimetinib 0.006 | [10] -0.002 | [11] -0.008 | [12] 0.026 | [13] 0.023 | [14] -0.117 | [15] -0.011 | [16] 0.031

INTS8 (UniProt Q75QN2)
UniProt Q75QN2, sequence (Q75QN2 whole entry, looked up): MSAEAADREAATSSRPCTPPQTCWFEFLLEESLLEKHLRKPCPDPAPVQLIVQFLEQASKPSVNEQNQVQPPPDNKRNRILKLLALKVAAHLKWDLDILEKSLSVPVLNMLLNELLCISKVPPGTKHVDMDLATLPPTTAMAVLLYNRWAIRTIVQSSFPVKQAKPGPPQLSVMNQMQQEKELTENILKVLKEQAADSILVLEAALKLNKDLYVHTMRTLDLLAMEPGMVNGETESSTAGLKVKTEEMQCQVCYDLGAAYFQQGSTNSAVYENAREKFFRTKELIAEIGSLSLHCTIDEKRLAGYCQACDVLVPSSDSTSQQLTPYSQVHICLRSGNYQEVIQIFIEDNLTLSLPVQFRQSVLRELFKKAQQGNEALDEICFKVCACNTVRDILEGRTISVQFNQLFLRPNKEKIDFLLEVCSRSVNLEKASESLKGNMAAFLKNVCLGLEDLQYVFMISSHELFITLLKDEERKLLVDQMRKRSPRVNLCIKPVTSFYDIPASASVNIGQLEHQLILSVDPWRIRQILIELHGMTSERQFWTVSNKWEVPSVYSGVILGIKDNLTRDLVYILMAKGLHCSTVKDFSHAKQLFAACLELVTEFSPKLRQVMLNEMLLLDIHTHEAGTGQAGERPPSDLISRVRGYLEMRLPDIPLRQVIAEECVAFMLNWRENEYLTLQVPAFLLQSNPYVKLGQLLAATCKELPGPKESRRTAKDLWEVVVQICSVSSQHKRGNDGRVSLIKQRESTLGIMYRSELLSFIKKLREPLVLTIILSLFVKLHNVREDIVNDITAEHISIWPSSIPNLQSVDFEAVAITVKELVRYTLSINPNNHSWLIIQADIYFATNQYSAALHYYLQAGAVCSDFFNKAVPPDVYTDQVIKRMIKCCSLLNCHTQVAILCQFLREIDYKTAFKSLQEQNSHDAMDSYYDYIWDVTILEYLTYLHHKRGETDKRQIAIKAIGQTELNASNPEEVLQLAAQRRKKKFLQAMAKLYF
inactive: erlotinib -0.002 | [1] 0.043 | [2] -0.051 | [3] 0.02 | [4] -0.048 | [5] 0.037 | [6] -0.004 | [7] 0.066 | [8] -0.035 | IRAK-1-4 Inhibitor I 0.015 | ibrutinib 0.024 | [9] 0.028 | ralimetinib 0.058 | [10] -0.028 | [11] 0.009 | [12] -0.021 | [13] -0.179 | [14] 0.023 | [15] -0.033 | [16] 0.031

HNRNPL (UniProt P14866)
UniProt P14866, sequence (P14866 whole entry, looked up): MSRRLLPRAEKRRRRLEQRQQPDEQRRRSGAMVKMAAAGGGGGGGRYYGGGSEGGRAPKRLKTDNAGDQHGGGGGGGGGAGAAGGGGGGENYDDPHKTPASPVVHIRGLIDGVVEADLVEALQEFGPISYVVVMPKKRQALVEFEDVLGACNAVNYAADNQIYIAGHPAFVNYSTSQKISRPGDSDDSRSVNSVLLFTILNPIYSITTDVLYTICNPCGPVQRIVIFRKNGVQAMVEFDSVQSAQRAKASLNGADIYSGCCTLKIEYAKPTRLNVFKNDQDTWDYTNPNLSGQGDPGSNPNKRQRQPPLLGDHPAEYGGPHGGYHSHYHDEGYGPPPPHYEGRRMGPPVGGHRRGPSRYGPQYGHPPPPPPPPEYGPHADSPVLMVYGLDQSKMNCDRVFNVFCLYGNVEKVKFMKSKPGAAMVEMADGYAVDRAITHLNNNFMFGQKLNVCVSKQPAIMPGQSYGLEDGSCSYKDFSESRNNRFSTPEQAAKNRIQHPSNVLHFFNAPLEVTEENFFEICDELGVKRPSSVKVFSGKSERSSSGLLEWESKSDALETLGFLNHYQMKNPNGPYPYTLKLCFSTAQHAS
inactive: erlotinib 0.054 | [1] 0.073 | [2] 0.022 | [3] -0.007 | [4] 0.013 | [5] 0.033 | [6] -0.041 | [7] -0.017 | [8] -0.003 | IRAK-1-4 Inhibitor I 0.014 | ibrutinib -0.015 | [9] 0.012 | ralimetinib 0.047 | [10] 0.046 | [11] 0.051 | [12] 0 | [13] 0.021 | [14] 0.001 | [15] 0.058 | [16] 0.032

HMBOX1 isoform 5 (UniProt Q6NT76)
inactive: erlotinib 0.045 | [1] -0.094 | [2] -0.004 | [3] 0.026 | [4] -0.037 | [5] -0.004 | [6] -0.057 | [7] -0.028 | [8] 0.004 | IRAK-1-4 Inhibitor I -0.009 | ibrutinib 0.051 | [9] 0.021 | ralimetinib 0.026 | [10] 0.007 | [11] 0.072 | [12] -0.014 | [13] 0.052 | [14] 0.015 | [15] 0.005 | [16] 0.054

HSPA8 (UniProt P11142)
UniProt P11142, sequence (P11142 whole entry, looked up): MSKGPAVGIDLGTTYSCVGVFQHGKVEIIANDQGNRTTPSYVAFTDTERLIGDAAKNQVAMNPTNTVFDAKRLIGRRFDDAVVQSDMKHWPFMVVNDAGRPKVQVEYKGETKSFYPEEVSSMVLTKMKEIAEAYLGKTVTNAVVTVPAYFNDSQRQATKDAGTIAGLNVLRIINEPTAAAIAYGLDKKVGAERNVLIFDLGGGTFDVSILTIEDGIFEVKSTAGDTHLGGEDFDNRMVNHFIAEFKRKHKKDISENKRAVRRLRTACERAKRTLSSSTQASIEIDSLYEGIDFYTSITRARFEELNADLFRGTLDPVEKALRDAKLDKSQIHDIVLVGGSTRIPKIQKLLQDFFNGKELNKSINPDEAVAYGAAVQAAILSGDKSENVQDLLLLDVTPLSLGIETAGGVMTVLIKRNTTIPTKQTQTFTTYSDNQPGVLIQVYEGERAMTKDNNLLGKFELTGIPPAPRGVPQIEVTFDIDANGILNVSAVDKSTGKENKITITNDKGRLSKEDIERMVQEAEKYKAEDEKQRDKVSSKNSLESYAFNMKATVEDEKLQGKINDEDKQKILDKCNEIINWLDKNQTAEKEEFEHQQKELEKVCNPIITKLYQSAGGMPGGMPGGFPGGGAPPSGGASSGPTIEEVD
inactive: erlotinib -0.022 | [1] 0.003 | [2] 0.008 | [3] 0.002 | [4] -0.028 | [5] -0.004 | [6] 0.038 | [7] 0.016 | [8] -0.009 | IRAK-1-4 Inhibitor I -0.008 | ibrutinib -0.02 | [9] -0.002 | ralimetinib -0.015 | [10] -0.003 | [11] 0.001 | [12] -0.022 | [13] 0.005 | [14] -0.013 | [15] -0.002 | [16] 0.009
